Most compounds without a hit are left out; they make up all but 5.9% or so of the library.
RORgamma inh = blocks mouse ROR gamma transcriptional activity; P51450; Drosophila S2 Gal4-RORgamma UAS-luciferase reporter, 20 h; Potency, µM (doses to about 53.6 µM), actives largely listed as inhibitors; 310,000 compounds, 5.4% hits; AID 2551; note: nearly all actives have a fitted effect of over 60% in size
Target sequence (P51450 whole entry, looked up, the tested form may be a part): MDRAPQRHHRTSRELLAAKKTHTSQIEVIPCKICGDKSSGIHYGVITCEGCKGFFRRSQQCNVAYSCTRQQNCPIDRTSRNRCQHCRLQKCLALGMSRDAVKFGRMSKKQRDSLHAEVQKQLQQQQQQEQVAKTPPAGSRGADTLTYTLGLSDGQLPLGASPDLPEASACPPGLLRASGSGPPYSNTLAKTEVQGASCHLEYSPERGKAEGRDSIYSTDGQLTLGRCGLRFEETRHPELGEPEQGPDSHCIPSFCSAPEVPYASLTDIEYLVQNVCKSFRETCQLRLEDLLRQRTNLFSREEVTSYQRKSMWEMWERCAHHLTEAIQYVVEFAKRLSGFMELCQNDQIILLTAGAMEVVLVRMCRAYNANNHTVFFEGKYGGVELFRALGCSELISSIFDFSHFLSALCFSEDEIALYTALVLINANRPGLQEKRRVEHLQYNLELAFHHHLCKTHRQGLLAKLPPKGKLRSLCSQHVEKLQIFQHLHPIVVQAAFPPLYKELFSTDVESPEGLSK
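Schneider cells (Drosophila), stable Gal4 DBD–ROR gamma + UAS-luc; 1 hr cmpd preincubation; Cu2+ induction 700 uM final; 20 hr ambient; luminescence.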
GLP-1R agonist = activates the human GLP-1 receptor; Potency, µM (top dose mostly 45.6 µM), usual class: activators; P43220; 380,000 compounds, 0.007% hits; HEK293 GLP-1R CRE-luciferase, luminescence, 4-6 h; cells express a hypersensitive GLP-1R form; AID 624172
GLP-1R inv ag = inverse agonists of human GLP-1 receptor; P43220; HEK293 GLP-1R CRE-luciferase, luminescence, 24 h; GLP-1R form is constitutively active; Potency, µM (series often up to 38.3 µM), usual class: inhibitors; 410,000 compounds, 1.6% hits; AID 624417; note: nearly all actives have a fitted effect of over 55% in size
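qHTS in 1536-well format: reporter HEK293 cells expressing constitutive GLP-1R activity in DMEM + 10% Nu serum, 24 hr with compounds at 37 deg C, luminescence read after 12 min with detection reagent.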
Gal4-VP16 FLuc = Gal4-VP16 reporter inhibition counter-screen | Drosophila S2 Gal4-VP16 UAS-luciferase, luminescence, 20 h | 310,000 compounds, 3.5% hits | Potency, µM (doses to about 53.6 µM), hits mostly inhibitors;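 note: Gal4-VP16 expression switched on by copper sulfate through the metallothionein promoter; nearly all actives have a fitted effect of over 50% in size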
HEK293 tox = cytotoxicity in counter-screen for GLP-1R inverse agonists. HEK293 cAMP-luciferase reporter cells, luminescence, 24 h. Potency, µM (top dose mostly 38.3 µM), most hits filed as inhibitors. 410,000 compounds, 0.13% hits;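 note: loss of luciferase light is scored as toxicity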
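Compound-treated cells are incubated 24 hr at 37 deg C under 5% CO2 after a 12 hour attachment period, then luciferase detection reagent is added and luminescence is measured following 12 min at room temperature; lowered signal indicates toxicity.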
Hits are given with their value; . = inactive; ? = inconclusive; / = no result given; [ ] = remark or other dose. Calls come from the whole dose curve; as a rule, active = well fitted curve in the direction sought with a large enough effect; inconclusive = small, poorly fitted or top-dose-only effect, or another doubt; inactive = no such curve, though single readings can be large; an effect the other way counts as inactive or inconclusive.

SMILES	RORgamma inh	GLP-1R agonist	GLP-1R inv ag	Gal4-VP16 FLuc	HEK293 tox
C=C(C)C(=O)OCCCCCCCCCC	.	/	/	.	/
CC(C)(S)C(=O)N[C@H](CS)C(=O)O	/	.	/	/	/
Cc1ccc(Cc2nc3ccccc3nc2SCC(=O)NCc2ccccc2Cl)cc1	/	.	.	/	.
Cc1ccc(-n2ncc(C(=O)N3CCC(c4ccccc4)C3)c2C2CCN(C(=O)OC(C)(C)C)CC2)cc1 (stereo not given)	/	/	.	/	.
CC(C)(C)C(=O)/C(=C\c1ccc([N+](=O)[O-])cc1)n1cncn1	2.24µM	/	/	4.47µM	/
C/C(=N\NC(=O)c1ccc(-c2ccccc2)cc1)c1cccc(N)c1	13µM	.	.	.	.
Cc1cc(C)nc(-n2nc(C)cc2Nc2ccccc2)n1	0.11µM	.	?	0.22µM	?
Nc1ncnc2c1[nH]c(=O)n2C1CC(O)C(CO)O1 (stereo not given)	.	/	/	.	/
CC(C)=CCc1c(O)cc2c(=O)c3ccc(O)cc3oc2c1O	/	.	.	/	.
CCOc1ccc(NC(=O)CN2CCN(CC(=O)c3ccc(OC)c(OC)c3)CC2)cc1	2.5µM	.	.	.	.
Cc1ccc(-c2ccc(=O)n(CCC(=O)NCCc3ccccc3)n2)cc1	/	.	.	/	.
Cc1nn(-c2cccc(Cl)c2)c(Cl)c1/C=N/NC(=O)c1cccs1	?	.	.	13µM	.
CC(C)(C)c1nnc(NC(=S)Nc2ccccc2)s1	0.28µM	.	.	0.89µM	?
CCOCCCNC(=S)NNC(=O)CCn1nc(C)c(Br)c1C	1.4µM	.	5.6µM	3.2µM	?
Cc1ccc(CNC(=O)Cc2csc(Nc3nc(=S)[nH]c4ccccc34)n2)cc1	1.4µM	/	/	7.1µM	/
CCc1cccc(CC)c1NC(=S)NCc1ccc2c(c1)OCO2	8.9µM	.	?	?	?
O=C(NC(=S)Nc1ccc(NC(=O)c2cccs2)cc1)c1cc2ccccc2o1	7.1µM	.	.	7.9µM	.
S=C(NCCCN1CCOCC1)NN=C1c2ccccc2-c2ccccc21	/	.	?	/	?
CCCc1cc(=O)n2[nH]c(C)c(-c3ccccc3)c2n1	7.1µM	.	.	?	.
COc1ccc(N2C(=O)CC(Sc3nc4ccccc4s3)C2=O)cc1OC (stereo not given)	6.31µM	.	.	5.62µM	.
CCOC(=O)[C@H]1[C@H]2COc3ccc(Br)cc3[C@@H]2N2C(=O)c3cc(Br)ccc3NC(=O)[C@@]12C	/	.	2.82µM	/	.
COc1ccc2c(Cl)c(C(=O)N/N=C/c3ccc4c(c3)OCO4)sc2c1	1.12µM	.	.	.	.
ClCCCl	.	/	/	.	/
O=C(Nc1nnc(-c2ccccc2Cl)o1)c1ccc(S(=O)(=O)N2CCCCCC2)cc1	0.45µM	.	?	0.4µM	.
COc1ccc(Cl)cc1NC(=O)CNC(c1ccccc1)c1ccccc1	?	.	?	2.51µM	.
SMILES	RORgamma inh	GLP-1R agonist	GLP-1R inv ag	Gal4-VP16 FLuc	HEK293 tox
Cn1c(=O)oc2cc(S(=O)(=O)N3CCC(C(=O)N4CCN(c5ccc(Cl)cc5)CC4)CC3)ccc21	/	.	.	/	.
CCc1ccc(C(=O)/C=C/c2cnn(C)c2C)s1	5.6µM	.	.	8.9µM	.
Cn1nccc1C(=O)NC(=S)Nc1cc(Cl)cc(Cl)c1	2.5µM	.	?	13µM	.
CCOCCc1nn2c(=O)cc(COC(=O)c3cccc(C)c3)nc2s1	/	/	.	/	.
CSc1cccc(NC(=S)N(CCCN2CCCC(C)C2)Cc2cccs2)c1 (stereo not given)	11µM	.	?	.[10 µM]	?
Cn1nc(C(C)(C)C)c([N+](=O)[O-])c1C(=O)Nc1ccc(Br)cc1	?	.	2.8µM	.	.
Cc1ccc(C(=O)NC(=S)Nc2ccccc2N2CCCC2)cc1[N+](=O)[O-]	?	.	?	?	.
Cc1ccsc1/C=N/NC(=O)c1nnn(-c2nonc2N)c1CSc1ccccc1	2.5µM	.	.	4µM	.
Cc1nn2c(N3CCCC3)cc(C(C)C)nc2c1-c1ccccc1	14.1µM	.	.	.	.
CCOc1ccc(CCN2CN(CC)CNC2=S)cc1OCC	12.6µM	.	.	?	.
COc1ccc(F)cc1C(=O)C1CCCN(Cc2cn(C)c3ccccc23)C1 (stereo not given)	.	.	3.5µM	.	?
COc1ccc(NC(=O)CSc2nncc3ccccc23)cc1	.	.	.	.	.
CCCCC(=O)NC(c1cccc([N+](=O)[O-])c1)c1ccc2cccnc2c1O (stereo not given)	/	.	?	/	?
O=C(O)c1ccc(CNCc2ccc(Cl)cc2)s1	/	/	.	/	.
CCOc1ccc(/C=N/NC(=O)c2[nH]c3ccc(C)cc3c2C)cc1	?	.	.	?	.
CCCn1c(C)nc2c(NCCCCN(C)C)nc(C)nc21	.	/	/	.	/
COc1ccccc1NC(=O)Cn1c(=O)oc2cc(S(=O)(=O)NCc3ccccc3)ccc21	/	/	.	/	.
Cc1c(O)ccc(/C=N/Nc2nc(-c3cccnc3)nc3ccccc23)c1O	4.47µM	.	10µM	17.8µM	?
CCOc1ccccc1C(=O)N(Cc1cccs1)c1ccc(Cl)cc1	/	/	12.6µM	/	.
Cc1nc2nc(SCC(=O)NCCCN3CCCC3)nn2c(C)c1Cc1ccccc1Cl	.	.	6.31µM	.	.
CCc1ccc(-n2c(=O)c3cccnc3n2CC(=O)Nc2cc(F)ccc2F)cc1	/	/	.	/	.
C/C(CCN1CCc2nc(-c3ccccc3)c(-c3ccccc3)cc2C1)=N\OC[C@@H](O)COCc1ccco1	.[10 µM]	/	/	.[10 µM]	/
Cc1c(NC(=O)c2ccc(-c3ccccc3)cc2)cccc1C(=O)O	10µM	.	3.16µM	?	.
O=C(NNC(=S)Nc1ccccc1)c1cccnc1	/	.	.	/	?
CCOc1ccc(NC(=O)C2CC(=O)N(c3ccc(C(C)C)cc3)C2)cc1 (stereo not given)	/	.	.	/	.
SMILES	RORgamma inh	GLP-1R agonist	GLP-1R inv ag	Gal4-VP16 FLuc	HEK293 tox
c1ccc(-n2nnnc2Sc2ncnc3sc4c(c23)CCCC4)cc1	?	.	.	?	.
CC(C)(C)C(=O)/C(=C/c1ccc(Cl)cc1)n1cncn1	?	.	3.98µM	.	.
C/C(=N\NC(N)=S)C1(C)CCCCC1	3.5µM	.	?	8.9µM	?
N#CC1(NC(=O)COC(=O)C23CC4CC(CC(O)(C4)C2)C3)CCCCC1	.	.	.	.	.
CC(C)(C)C1CCC2(CC1)C(C#N)=C(SCC(=O)NC1CCCCC1)NC(=O)C2C#N (stereo not given)	.	.	8.9µM	.	.
CN1CCN(c2ccc(NC(=O)c3ccc4ccccc4c3)cc2)CC1	11µM	.	2µM	?	.
CC(=O)N1CC=CC1(CC(C)C)C(=O)O (stereo not given)	.	/	/	.	/
Oc1[nH]c2ccccc2c1N=Nc1ccccn1	/	.	.	/	.
C=CCN(CC=C)C(=S)NC(=O)/C=C/c1ccccc1	14µM	.	.	.	.
Cc1nn(C)c(C(=O)NN)c1Cl	11µM	.	.	.	.
